Experimental findings from PubChem BioAssay (EPA / NIEHS) are described below.

Structures are written as SMILES. Active and inactive are the calls of the source. Rule for the calls: active = hit-call score of the fitted dose curve at least 0.9, where 1 is the maximum; inactive = score below 0.9.

Read-out in this test: Monocyte Chemoattractant Protein-1 (MCP1), CCL2 (gene 6347)
Kind of test: BSK_LPS_MCP1: BioMAP Diversity Plus: LPS Assay for Monocyte Chemoattractant Protein-1 (MCP1) Biomarker Activity (AID 2283081).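 For AC50: secreted MCP-1 protein quantified by ELISA in culture supernatant.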 The following applies: primary human HUVEC with PBMC; actives raise or lower the signal. An outline of the steps: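 Human umbilical vein endothelial cells co-cultured with PBMC, LPS-stimulated; secreted MCP-1 measured by ELISA 24 h after compound addition. Bidirectional curve fitting against DMSO baseline; SRB total-protein staining in parallel cultures for cytotoxicity.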
`Cc1ccc2nc3sc(=O)sc3nc2c1`: the AC50 was 6.93 µM (active). `Nc1c(Oc2ccccc2)cc(O)c2c1C(=O)c1ccccc1C2=O`: the result was inactive.

For `Cc1cc(C)cc(C)c1`, the outcome was inactive. As to `CCN(CC)C(=O)C(Cl)=C(C)OP(=O)(OC)OC`, the result was inactive. With `Oc1cccc(-c2ccccc2)c1`, the AC50 is 4.9 µM (active).

On to `[Cl][Sn]([c]1ccccc1)([c]1ccccc1)[c]1ccccc1`, for which the AC50 is 0.258 µM (active). With `OCCCCO`, the outcome was inactive.

On to `OCCN(CCO)CCO`, for which the result was inactive.

In the case of `CCOC(=O)C(SP(=S)(OC)OC)c1ccccc1` (centres undefined), the result was inactive. Regarding `OC(Cc1ccccc1Cl)(Cn1cncn1)C1(Cl)CC1` (centres undefined), the outcome was inactive. On the same count and under the same terms, next, `CCC(C)(C#N)N=NC(C)(C#N)CC` (centres undefined): “inactive”; `C[C@]12CC[C@@H](O)C[C@@H]1CC[C@@H]1[C@@H]2CC[C@]2(C)C(=O)CC[C@@H]12`: “inactive”. Turning to `Cc1ccccc1OP(=O)(Oc1ccccc1)Oc1ccccc1`, the AC50 was 20 µM (active). Consider `Oc1cc(Cl)c(Cl)cc1Cl`, for which the AC50 is 30.2 µM (active).

As for `O=C(O)COc1cc(Cl)c(Cl)cc1Cl`, the result was inactive. On the same count and under the same terms, next, `Cc1cc(Cl)ccc1OC(C)C(=O)O` (centres undefined): “inactive”; `O=C(CCl)NCO`: “inactive”; `Clc1cccc(Cl)c1Cl`: “inactive”. The same measure, in the same setting: next, `Cc1c([N+](=O)[O-])c(C)c([N+](=O)[O-])c(C(C)(C)C)c1[N+](=O)[O-]`: “inactive”; `CC(C)(C)c1cc([N+](=O)[O-])cc(C(C)(C)C)c1O`: “inactive”.

As for `O=C1C=CC(=O)c2ccccc21`, the AC50 is 2.7 µM (active).

`Clc1cccc(Cl)c1`: the result was inactive. As for `O=C(N[C@H]1CN2CCC1CC2)c1ccc2c(c1)OCCO2`, the outcome was inactive. In the case of `COCC(=O)N(c1c(C)cccc1C)[C@H](C)C(=O)OC`, the outcome was inactive.

For orientation: AC50 means the midpoint of the concentration-response curve, whichever way the signal moves.
